Hit rate of the full screen: of about 360,000 compounds, about 4,600 (1.3%) were called active. The sample as a whole holds a higher share of actives than the screen did. Values without a mark were called inactive.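 How the source made its calls: active means percent inhibition above its own plate's cutoff, namely the mean of that plate's compound wells plus 3 SD; inactive means the rest.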

In this assay the target is Muscarinic acetylcholine receptor M1 (Homo sapiens) (UniProt P11229). Briefly: CHRM1 blockers of acetylcholine calcium response – CHO-K1 cells, Fluo-8 calcium fluorescence, 1536-well, primary screen (AID 588852).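 Further: peak over basal fluorescence ratio during 140 s after agonist addition; 0% = ACh EC80 plus DMSO and 100% = DMSO alone without agonist.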 The following applies: CHO-K1 hM1, Fluo-8 calcium fluorescence, ACh EC80 antagonist; at 3 µM; active compounds read high.
Chain of Muscarinic acetylcholine receptor M1 (Homo sapiens) (P11229 whole entry, looked up): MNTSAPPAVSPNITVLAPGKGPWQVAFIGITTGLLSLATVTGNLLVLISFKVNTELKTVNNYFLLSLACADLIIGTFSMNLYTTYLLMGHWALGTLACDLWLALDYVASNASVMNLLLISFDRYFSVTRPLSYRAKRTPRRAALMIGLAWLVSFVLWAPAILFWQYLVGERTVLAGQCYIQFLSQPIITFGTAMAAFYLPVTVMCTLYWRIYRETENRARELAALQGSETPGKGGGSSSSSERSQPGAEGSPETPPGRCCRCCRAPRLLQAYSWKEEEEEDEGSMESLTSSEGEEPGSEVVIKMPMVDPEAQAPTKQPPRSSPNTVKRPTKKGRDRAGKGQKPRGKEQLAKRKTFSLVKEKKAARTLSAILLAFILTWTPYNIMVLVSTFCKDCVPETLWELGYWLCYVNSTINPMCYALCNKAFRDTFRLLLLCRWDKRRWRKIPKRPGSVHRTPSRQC
For `O=C(CCNc1n[nH]c(=O)[nH]c1=O)N/N=C\c1ccc(Br)cc1`, the inhibition is -20%.
For the compound `COCc1c(C(=O)N/N=C(\C)c2ccncc2)nnn1-c1nonc1N`, the inhibition was -10.9%.
Then `Cc1nc2ccc(C(=O)N(C)CC3CCCN(CCc4ccc(Cl)cc4)C3)cc2[nH]1` (centres undefined), with 17.1%; and `COc1ccc(C[C@H]2CN3C(=NC[C@H]3C)N2CCNC(=O)CCC2CCCCC2)cc1`, with 38.6% (active); and `O=C(CN1CCN(c2ccccc2O)CC1)NC(=O)NCc1ccccc1`, with -3.68%.
Then `Cc1ccc(NC(=O)CN(C)C(=O)c2cccc(S(=O)(=O)N3CCCC3)c2)cc1`, with -6.53%.
Take `Cn1c(CCN2CCN(c3ccccn3)CC2)nc2cc(NS(=O)(=O)c3ccc(F)cc3)ccc21`: the inhibition is 69.9% (active).
In the case of `CN1CCC(OC(=O)COc2ccc(Cl)cc2Cl)CC1`, the inhibition is 51.8% (active).
The figure for `Cc1ccc(CN2CCN(Cc3ccc(OCCO)cc3)CC2CCO)o1` (centres undefined) is -10.3%; for `CCCC(=O)N1CCC1(C)C(=O)Nc1ccc(-n2cncn2)cc1` (centres undefined) it is -15.8%; for `CC1(Cc2cccc(C#N)c2)C(=O)Nc2ccc(-c3cccc(C(F)(F)F)c3)cc21` (centres undefined) it is -21.5%.
The figure for `Cc1cccc2c1-c1sc(C(=O)NCCCN3CCc4ccccc4C3)cc1CO2` is 58.2% (active).
The figure for `Cc1ccc(CN(C)C[C@@H]2OCc3cnnn3CCCC(=O)N([C@@H](C)CO)C[C@H]2C)cc1` is -6.67%; for `COc1ccccc1CC(=O)Nc1ccc(S(=O)(=O)N2CCCC2)cc1` it is -9.64%; for `COc1cc2ccccc2cc1C(=O)Nc1ccc(S(=O)(=O)Nc2cc(C)on2)cc1` it is 103% (active).
For `COc1ccc(S(=O)(=O)NCCOc2ccccc2)cc1F`, the inhibition was -7.76%.
As to `COc1ccc(C)cc1NC(=S)Nc1ccccc1SC`, the inhibition was -4.63%.
Then `CC(=O)Nc1ccc(-c2cn3cccnc3n2)cc1`, with -2.56%; and `O=C(CSc1nc2ccccc2o1)N1c2ccccc2Sc2ccc(Cl)cc21`, with -3.61%.
Then `O=[N+]([O-])c1ccc(CN2CC(N3CC=CC3)CS2(=O)=O)cc1` (centres undefined), with 7.78%.
On to `CCOC(=O)c1ccc(-c2ccc3ncnc(N(C)Cc4sccc4C)c3c2)o1`, for which the inhibition was -1.82%.
In the case of `C[C@H]1CN([C@@H](C)CO)C(=O)CCCn2nncc2CO[C@@H]1CN(C)Cc1ccc(Oc2ccccc2)cc1`, the inhibition is 35.8% (active).
Consider `O=C(NCC(=O)N(CC1CCCO1)C(C(=O)NC1CCCCC1)c1ccccc1)c1ccco1` (centres undefined), for which the inhibition is -7.84%.
Then `COc1ccc(NC(=O)C2(C)Cc3c(-c4cccc(NC(C)=O)c4)ccnc3O2)cc1` (centres undefined), with -7.09%.
As to `Cc1ccc(NC(=O)[C@H](Cc2ccccc2)NC(=O)CC[C@H]2O[C@@H](n3ccc(=O)[nH]c3=O)[C@H](O)[C@@H]2O)cc1C`, the inhibition is -1.88%.
With `O=C(Nc1ccc(S(=O)(=O)N2CCCCC2)cc1)C1CCN(C(=O)c2ccc(F)cc2)CC1`, the inhibition was 9.2%.
With `CCNC(=S)N(CCN(CC)CC)Cc1cc2cc3c(cc2[nH]c1=O)OCCO3`, the inhibition is -13%.
Consider `CCOC(=O)Nc1ccc2c(c1)N(C(=O)CCN1CCN(CCO)CC1)c1ccccc1CC2`, for which the inhibition was 16.4%.
The figure for `Cc1nn(-c2ccccc2)nc1C(=O)OCC(=O)N1CCCCC1C` (centres undefined) is 3.01%; for `COc1ccccc1C(=O)Nc1ccnn1C1CCN(Cc2cnn(C)c2)CC1` it is -12.3%.
The figure for `COc1ccc(CC(=O)Nc2ccccc2NC(=O)c2ccco2)cc1OC` is -6.85%.
In the case of `CCN1CCC2(CC1)N=C(c1ccc(F)cc1)C(=S)N2C(=O)c1ccc(C)cc1`, the inhibition is 90.6% (active).
As to `CCOC(=O)c1ccc(N2C(=O)CC(N3CCN(C(=O)c4ccccc4)CC3)C2=O)cc1` (centres undefined), the inhibition is -7.68%.
Take `CCN1C(=O)[C@H]2[C@@H](c3ccccc3)N[C@]3(CCCN(Cc4ccc(C)cc4)C3=O)[C@H]2C1=O`: the inhibition was -5.93%.
Then `C#CC(CCN1CCCCC1)(OC)c1ccccc1` (centres undefined), with 93.9% (active); and `CCN1CCC(O)(/C=C/c2ccc(C)cc2)C(C(=O)/C=C/c2ccc(C)cc2)C1` (centres undefined), with 5.04%; and `O=c1c2c(nc3n1CCCCC3)sc1c(O)cccc12`, with -13.7%.
Turning to `Cc1cc2nc(-c3ccc(Cl)cc3)c(Cc3cccc(F)c3)n2c(C)c1Br`, the inhibition was 0.42%.
For `COc1cc(/C=N/Nc2ccc(C)cc2)cc(Br)c1O`, the inhibition was 1.92%.
Then `Cc1cc(OCCN2CCCC2)cc(C(C)C)c1`, with 82.3% (active); and `Cc1nc(-c2ccc(F)cc2)c(CC(=O)Nc2cccc(S(=O)(=O)N3CCOCC3)c2)s1`, with 0.85%; and `COc1ccccc1C(CNC(=O)c1cccc(NS(=O)(=O)c2ccc(Br)cc2)c1)N(C)C` (centres undefined), with 99.2% (active).
Then `CN(CC(=O)Nc1ccc(Cl)c(C(F)(F)F)c1)C(=O)CCC(=O)c1ccccc1`, with 10.7%; and `S=C(Nc1ccccc1)Nc1ccc2ccccc2c1`, with -3.01%.
`FC(F)(F)Oc1ccccc1C(c1nnnn1C1CCCCC1)N1CCN(C/C=C/c2ccccc2)CC1` (centres undefined): the inhibition was -18.7%.
The figure for `Cc1nc2c(OCc3ccc(Cl)cc3Cl)cccn2c1N(C)CC1CC1` is 43.8% (active); for `Cc1ccc(S(=O)(=O)N2CCOCC2)cc1C(=O)OC1CCCCC1=O` (centres undefined) it is 0.72%; for `COc1cccc(NC(=O)COc2cccnc2[N+](=O)[O-])c1` it is -7.66%.
Consider `O=C(NC1CC1)C1=C[C@H](c2coc3ccccc3c2=O)C[C@H](OCCCCO)O1`, for which the inhibition is -2.15%.
The figure for `CCCC1=Nc2cc(C(=O)NCCN3CCCC3)ccc2Sc2ccccc21` is 44% (active); for `COc1ccc(C(c2nnnn2C2CCCC2)N2CCN(C/C=C/c3ccccc3)CC2)cc1` (centres undefined) it is 48.7% (active).
For the compound `CCCNC(=S)NC1CC2CCCC(C1)N2CC(C)C` (centres undefined), the inhibition was 29.5%.
The figure for `COc1cccc(CNC(=O)CCC2CCCN(Cc3ccc(OC(F)F)cc3)C2)c1` (centres undefined) is 20.6%; for `O=C(NC(c1ccc(-c2ccccc2)cc1)c1cnccn1)C1CCN(CCOc2ccc(Cl)cc2Cl)CC1` (centres undefined) it is -16.7%; for `CCOC(=O)[C@H]1[C@H]2COc3ccc(C)cc3[C@@H]2N2C(=O)CN(Cc3ccc(F)cc3)C(=O)[C@@]12C` it is 35.9% (active).
Then `CC(C)CC(=O)Nc1ccc(Cc2ccncc2)cc1`, with -16.9%; and `COc1ccc(S(=O)(=O)N2CCN(C(=O)N(C)C)C2C)cc1` (centres undefined), with -7.85%; and `COCC(C)NCc1cc(Br)ccc1OC` (centres undefined), with -2.87%.
Take `CCc1ccccc1NC(=O)NCCN1CCCCC1`: the inhibition is -20.3%.
